# This is a sample that favours compounds with a hit; in the whole collection about 12% have one here.
# Sfp inh: qHTS Assay for Inhibitors of Bacillus subtilis Sfp phosphopantetheinyl transferase (PPTase). Biochemical Sfp PPTase activity, qHTS. Potency, µM, without a hit: largest response in the series, negative = inhibition, hits mostly inhibitors. 310,000 tested, 3.5% active;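 note: the enzyme is Sfp with the accession as filed and its product quenches rhodamine fluorescence; 0% = enzyme reaction without inhibitor and -100% = no enzyme wells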
#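 Fluorescence-quenching assay: 15 nM Sfp-PPTase preincubated 15 min at room temperature with compound, then 5 uM rhodamine-CoA and 12.5 uM BHQ-2-labelled YbbR peptide added. Fluorescence (ex 525/em 598 nm) read at start and after 30 min; difference gives rate.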
# G9a inh: qHTS Assay for Inhibitors of Histone Lysine Methyltransferase G9a. G9a H3K9 monomethylation, AlphaScreen, 2 h. Potency, µM (series often up to 102 µM), without a hit: at the highest dose activity, negative = inhibition, hits mostly inhibitors. 350,000 tested, 8.8% active; note: % is set by controls: 0 for no effect and ±100 for the full control effect; nearly all actives have a fitted effect of over 75% in size
# Target sequence (Q96KQ7 913-1193 limits assumed): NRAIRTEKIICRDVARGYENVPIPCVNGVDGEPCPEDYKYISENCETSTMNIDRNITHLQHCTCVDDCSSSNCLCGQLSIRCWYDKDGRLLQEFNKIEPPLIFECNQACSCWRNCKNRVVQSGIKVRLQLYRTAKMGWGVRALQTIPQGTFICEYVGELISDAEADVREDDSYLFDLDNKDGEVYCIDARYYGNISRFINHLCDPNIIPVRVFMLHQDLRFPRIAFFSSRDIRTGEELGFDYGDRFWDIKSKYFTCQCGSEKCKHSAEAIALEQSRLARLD
#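 Quantitative HTS format: methyltransferase activity on a biotin-tagged H3K9 peptide is measured by AlphaScreen, using a rabbit anti-monomethyl-H3K9 antibody with streptavidin donor and anti-IgG acceptor beads. Final levels are 20 nM enzyme, 500 nM peptide, 20 uM SAM; 2 h RT.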
# BAZ2B block: qHTS Assay for Inhibitors of BAZ2B; AlphaScreen BAZ2B-H3K14Ac peptide displacement; Bromodomain adjacent to zinc finger domain protein 2B (Homo sapiens), Q9UIF8; 360,000 tested, 4.4% active; AID 504333, 2011; Potency, µM (top dose mostly 114 µM), for inactives: at the top dose activity change, negative = inhibition, usual class: inhibitors; note: % is set by controls: 0 for no effect and ±100 for the full control effect; nearly all actives have a fitted effect of over 60% in size
#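 BAZ2B (50 nM) with biotin-H3(5-23)K14Ac peptide (50 nM) in PBS pH 7.4, 0.01% Tween-20, preformed 30 min, then compound 30 min at room temperature; top concentration 110uM. AlphaScreen streptavidin donor/nickel chelate acceptor beads (10 ug/mL final), 20 min dark, signal read.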
# JMJD2A Tudor: qHTS Assay for Inhibitors of JMJD2A-Tudor Domain; AlphaScreen JMJD2A-Tudor / H3K4me3 peptide binding; Potency, µM (titrated, usually from 114 µM), inactives show at the top dose activity change, negative = inhibition, most hits filed as inhibitors; 390,000 tested, 4.4% active; AID 504339, 2011; note: % is set by controls: 0 for no effect and ±100 for the full control effect; nearly all actives have a fitted effect of over 50% in size
# L3MBTL1 inh: qHTS Assay for the Inhibitors of L3MBTL1 | Lethal(3)malignant brain tumor-like protein 1 (Homo sapiens), Q9Y468 | AID 485360, 2010 | Potency, µM (top dose mostly 57.1 µM), inactives show at the top dose activity, negative = inhibition, usual class: inhibitors | AlphaScreen L3MBTL1–H3K9me1 peptide binding | 230,000 tested, 0.66% active; note: % is set by controls: 0 for no effect and ±100 for the full control effect; nearly all actives have a fitted effect of over 60% in size
#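 L3MBTL1 50 nM + b-AHA-H3(1-15)K9me1 75 nM, 30 min RT; compound added, 30 min RT; streptavidin donor/Ni-chelate acceptor beads 10 ug/mL each final, 30 min RT dark; AlphaScreen read.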
# HP1b binding inh: HTS for Inhibitors of HP1-beta Chromodomain Interactions with Methylated Histone Tails | Potency, µM (top dose mostly 114 µM), for the others: at the top dose activity change, negative = inhibition, usual class: inhibitors | 390,000 tested, 0.56% active | AlphaScreen HP1-beta / biotin-H3K9me3 peptide binding | Chromobox protein homolog 1 (Homo sapiens), P83916; note: nearly all actives have a fitted effect of over 70% in size
# Target sequence (P83916 whole entry, looked up): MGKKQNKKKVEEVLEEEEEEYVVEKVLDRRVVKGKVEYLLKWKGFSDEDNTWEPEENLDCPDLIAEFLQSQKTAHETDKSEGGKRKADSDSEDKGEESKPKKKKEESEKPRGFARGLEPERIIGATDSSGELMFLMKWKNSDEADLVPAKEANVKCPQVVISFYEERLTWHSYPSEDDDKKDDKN
#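 AlphaScreen: HP1-beta (50 nM) preformed 30 min with biotin-H3(1-18)K9me3 peptide (50 nM) in PBS pH 7.4, 0.01% Tween-20. Compound added for 30 min at RT, then streptavidin donor/nickel chelate acceptor beads (10 ug/mL) for 30 min.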
# Active calls of the source: *; u = inconclusive; x = not tested or not shown; [ ] = remark or other dose. Calls come from the whole dose curve; as a rule, active = well fitted curve in the direction sought with a large enough effect; inconclusive = small, poorly fitted or top-dose-only effect, or another doubt; inactive = no such curve, though single readings can be large; an effect the other way counts as inactive or inconclusive. Potency is the fitted concentration of half-maximal effect.
SMILES,Sfp inh,G9a inh,BAZ2B block,JMJD2A Tudor,L3MBTL1 inh,HP1b binding inh
COc1cc2c(=O)n(CCCN3CCOCC3)c(=S)[nH]c2c(OC)c1OC,-16.8%,12.6µM*,-3.3%,31.6µM*,-0.1%,-10.5%
CCOC(=O)c1cc(-c2ccccc2)n(CC(=O)Nc2ccccc2OCC)c1C,x,-3.6%[59 µM],1.7%,-6.4%,x,36.1%
NNC(=O)C(=O)Nc1ccc(O)cc1,6.8%,15.8µM*,-3.3%,3.7%,-16.8%,26.1%
Cc1cccc(Nc2nc(-c3c(C)nc4ccccn34)cs2)c1,50.1µM*,u,-34.6%,-28.7%,3.4%,13.8%
CC(C)CCNC(=O)c1ccc2c(c1)NC(=O)C(CS(=O)(=O)Cc1ccc(F)cc1)N2 (configuration not stated),x,u,9.9%[57.1 µM],-16.5%,x,9.3%
CCC(Sc1nnc(-c2ccc(F)cc2)c(-c2ccc(F)cc2)n1)C(=O)NC1CCCC1 (configuration not stated),x,3.0%[59 µM],-2.0%,-23.0%,x,19.3%
CCCN1CNc2c(c(=O)[nH]c(=S)n2CCc2ccccc2OC)C1,x,x,x,-15.6%,x,26.6%
O=C(Nc1nnc(-c2ccc3c(c2)CCCC3)o1)C1CCCCC1,30.1%,1.6%,-0.8%,-11.7%,x,43.9%
Cc1ccc(C2c3cccn3CCN2S(=O)(=O)c2ccc([N+](=O)[O-])cc2)cc1 (configuration not stated),x,14.1µM*,7.08µM*,u,x,u
CCCCCCCCCCCCCCCC[n+]1ccc(C(N)=O)cc1,u,-13.4%[59 µM],-28.0%,u,14.5%,u
CCOC(=O)c1c(C)[nH]c(CCC(=O)NC(C)c2ccccc2)c1C (configuration not stated),x,-26.8%[59 µM],-3.2%,-12.7%,x,18.5%[57 µM]
CCCCn1c(CCn2nc(C)c(Br)c2C)n[nH]c1=S,3.1%,u,-2.6%,28.2µM*,x,5.8%
Cc1nc(-c2cccc(NC(=O)Nc3ccc([N+](=O)[O-])cc3)c2)no1,x,-35.6%[59 µM],u,u,x,-1.5%[57 µM]
Cc1nc2ccccn2c(=O)c1NC(=O)c1ccc(C(F)(F)F)cc1,x,-3.8%[59 µM],7.8%,-3.2%,x,29.0%[57 µM]
CCN(CC)c1ccc(C2CC(=O)Nc3cc(OC)c(OC)cc32)cc1 (configuration not stated),2.1%,u,44.7µM*,50.1µM*,u,-48.3%
CCN(CC)S(=O)(=O)c1ccc2oc(SCC(=O)NC3CC3)nc2c1,39.8µM*,12.6µM*,u,-0.7%,x,-22.0%
Cc1nc(SCC(=O)N2CC(=O)Nc3ccccc32)nc(C)c1C,-25.0%,31.6µM*,4.2%,-13.1%,x,29.7%
O=S(=O)(c1ccc(Br)cc1)c1nc(-c2ccco2)oc1SCc1ccccc1Cl,x,8.8%[59 µM],1.4%,-19.5%,x,28.8%
Cc1ccc(S(=O)(=O)NC(CC(N)=O)C(=O)O)cc1 (configuration not stated),-6.7%,15.8µM*,4.5%,u,10.2%,14.2%
CN(C)c1ccc(N2C(=NC(=O)C3CCCO3)SC3CS(=O)(=O)CC32)cc1 (configuration not stated),-2.1%,44.7µM*,u,u,x,8.6%
COc1cc(CN2CCC(C(=O)N3CCCC(C)C3)CC2)cc(Br)c1O (configuration not stated),-17.9%,7.94µM*,22.4µM*,u,-1.9%,u
COc1ccc(-c2sc3cc(OC)c(OC)cc3c2C#CC2(O)CCCCC2)cc1,x,-32.9%[0.501 µM],79.4µM*,-26.1%,-5.6%,20.1%
O=[N+]([O-])c1nn(-c2ccc(Cl)cc2)n(O)c1=NCc1ccccc1Cl,11.7%,u,u,-30.1%,x,8.5%
CC(C)NC(=O)Cc1csc2nc(-c3ccccc3)cn12,x,6.7%[59 µM],u,-17.6%,x,15.2%[57 µM]
CCOC(=O)c1c(OCC)[nH]c2c1cc(O)c1ccccc12,u,u,50.1µM*,50.1µM*,-6.0%,u
SMILES,Sfp inh,G9a inh,BAZ2B block,JMJD2A Tudor,L3MBTL1 inh,HP1b binding inh
CCCCCCCCCCCCCCCC[n+]1ccc(/C=N/O)cc1,31.6µM*,8.7%[59 µM],5.6%,-25.3%,10.0%,-3.6%
CCCCNS(=O)(=O)c1ccc2nc(SCC(=O)c3ccccc3OC)[nH]c2c1,14.7%,35.5µM*,0.3%,-15.6%,x,27.8%
Cc1ccccc1NC(=S)N/N=C1\CC(C)(C)Oc2ccc(O)cc21,17.3%,35.5µM*,u,39.8µM*,x,u
Cc1ccc(S(=O)(=O)N(C)Cc2nc(-c3ccccc3)oc2C)cc1,x,u,u,-4.6%,x,-31.9%
C=CCc1ccc(OCC(O)CN2CCN(c3ccccc3OC)CC2)c(OC)c1 (configuration not stated),-8.1%,-21.6%[2.33 µM],u,-22.1%,x,3.4%
O=C(/C=C/c1ccc(O)c(O)c1)c1ccc(O)cc1O,-22.9%,x,x,x,x,x
CN(C)c1ccc(N=Nc2ccccc2Br)cc1,-3.2%,3.55µM*,4.47µM*,10µM*,x,5.01µM*
Cc1ccc(Nc2nnc(SCC3CCCCO3)s2)cc1 (configuration not stated),-11.0%,39.8µM*,16.4%,-4.1%,-1.8%,40.3%
Cc1nn(-c2ccccc2)c(N2CCCC2)c1/C=N/NC(=O)c1ccccc1O,10.5%,18.7%,-23.7%,-22.9%,6.1%,16.1%
Cc1ccc(Nc2nc3c(s2)CCC3)c(C)c1,u,u,-28.7%,-26.7%[57.1 µM],-4.6%,13.0%
O=C(NNC(=O)c1cccc([N+](=O)[O-])c1)c1ccncc1,1.0%,-3.5%[0.501 µM],3.1%,-10.8%[57.1 µM],3.6%,19.6%
Cc1nc(SCc2ccc(C(=O)O)cc2)c2c(C)c(C)sc2n1,5.0%,-9.8%,u,-9.4%,x,-12.2%
Cc1ccc(NC(=S)N(CCCN2CCOCC2)Cc2cccs2)c(C)c1,25.1µM*,u,2.1%,-9.8%,0.6%,-1.2%
CN(CC(=O)NC(=O)NCc1ccccc1)Cc1ccc(Cl)cc1,-12.9%,44.7µM*,-3.1%,16.4%,7.5%,45.1%
C/C(=N\NC(=O)c1cc(C)nc2ccccc12)c1ccccn1,x,24.8%[2.33 µM],7.94µM*,20µM*,28.2µM*,44.0%
c1ccc(-c2ccccc2OCCCCN2CCCCC2)cc1,-12.2%,12.6µM*,79.4µM*,39.8µM*,-8.9%,-32.9%
Cc1[nH]n(-c2ccccc2)c(=O)c1/C=N/N(c1ccccc1)c1ccccc1,10.8%,15.7%[0.501 µM],u,39.8µM*,-6.7%,u
COC(=O)C1=C(C(=O)OC)[C@@H]2N(C)c3ccc(OC)cc3[C@@]23C[C@@H](C(=O)OC)N(S(=O)(=O)c2ccc(C(F)(F)F)cc2)C3=N1,2.2%,x,x,x,x,x
